# M1 ag: M1 muscarinic receptor agonists, primary screen, CHO-M1 cells, Fluo-4 calcium, agonist mode | Muscarinic acetylcholine receptor M1 | Fluo-4 calcium fluorescence; stronger effect = higher value | B-score at 10 µM | actives 3% (n = 64,000);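 active = fluorescence rise, raw or as B-score row- and column-corrected plate score, outside the 99.7% band of its plate's samples, either direction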
# FXIa inh mix: FXIa protease inhibitors in compound pools, primary screen, biochemical, 10-compound mixtures; Coagulation factor XI (Homo sapiens), P03951; purified FXIa, fluorogenic substrate, pooled mixtures; inhibition, % at 5 µM; actives 0.19% (n = 62,000); AID 680, 2007;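 note: each value is inhibition by a whole ten-compound pool holding the compound; 0% = enzyme with no mixture and 100% = wells lacking enzyme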
# FXIIa mix inh: human factor XIIa inhibitors, primary screen, biochemical, pooled compound mixtures, fluorogenic substrate | actives 0.2% (n = 62,000) | Coagulation factor XII (Homo sapiens), P00748 | purified FXIIa | inhibition, % at 5 µM | AID 684, 2007;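 note: 0% = enzyme without compound and 100% = no enzyme blank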
# JNK3 blocker: JNK3 kinase activity inhibitors, primary screen, biochemical, human, purified enzyme; HTS; actives 0.61% (n = 60,000); inhibition, % at 8 µM; in the data active = inhibition above about 17%;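 note: 0% = DMSO and 100% = reference inhibitor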
# M1 antagonist: antagonists of rat M1 muscarinic receptor | Muscarinic acetylcholine receptor M1 (Rattus norvegicus), P08482 | CHO-M1 cells, Fluo-4 calcium, ACh EC80 antagonist mode; stronger effect = lower value | B-score at 10 µM | actives 3.4% (n = 64,000) | AID 628, 2007;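 active = calcium fluorescence response, raw or row-and-column corrected B-score, differing from the plate sample mean either way at a set confidence level, mostly lower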
# Target sequence (P08482 whole entry, looked up): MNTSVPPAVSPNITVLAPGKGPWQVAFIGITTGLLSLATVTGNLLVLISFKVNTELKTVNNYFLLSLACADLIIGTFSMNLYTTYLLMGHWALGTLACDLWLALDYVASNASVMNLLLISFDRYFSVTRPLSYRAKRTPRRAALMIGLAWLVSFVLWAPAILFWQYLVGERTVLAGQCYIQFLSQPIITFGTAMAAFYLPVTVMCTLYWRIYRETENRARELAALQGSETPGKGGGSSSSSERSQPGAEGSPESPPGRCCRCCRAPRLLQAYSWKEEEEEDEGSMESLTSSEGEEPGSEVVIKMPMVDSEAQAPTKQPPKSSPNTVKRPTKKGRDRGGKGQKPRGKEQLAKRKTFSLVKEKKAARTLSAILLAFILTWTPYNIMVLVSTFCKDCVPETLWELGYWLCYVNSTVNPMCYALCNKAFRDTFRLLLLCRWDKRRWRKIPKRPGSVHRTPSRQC
# Her2 expr inh: inhibitors of Her2 protein expression, primary screen, SKBR-3 cells, AlphaScreen, 66K library; Receptor tyrosine-protein kinase erbB-2 (Homo sapiens), P04626; SKBR-3 HER2 protein level, 18-24 h; stronger effect = lower value; HER2 level % of control, % at 10 µM; actives 0.69% (n = 65,000); AID 645, 2007;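 active = HER2 level under 5% of the carrier-only control; inconclusive = no clear call, values can overlap the other calls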;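 note: 100% = DMSO carrier and 0% = 500 nM PU-H71 HSP90 inhibitor; lower value means stronger loss of Her2 protein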
# M1 ag confirm: rat M1 muscarinic receptor agonists, confirmation, CHO-M1 cells, Fluo-4 calcium, duplicate retest; fluorescence change (max-min) at 10 µM; shares compounds with M1 ag; Fluo-4 calcium fluorescence, agonist mode; actives lie on both sides; actives 19% (n = 1,700);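 active = fluorescence change differs from the solvent-only DMSO control mean at a set confidence level in both duplicate runs; inconclusive = differs from solvent-only control mean in just one of two runs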;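 note: an EC20 dose of acetylcholine follows compound addition during the same imaging run; raw fluorescence intensity difference in instrument units with no normalization to controls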
# M4 agonist ctr: agonist activity at rat M4 receptor, confirmation, counter-screen for M1 allosteric modulator project, cell-based, agonist mode; shares compounds with M1 ag; CHO M4/Gqi5 cells, Fluo-4 calcium fluorescence; actives lie on both sides; fluorescence change (max-min) at 10 µM; actives 9% (n = 1,700); AID 1741, 2009;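 active = fluorescence change differing from the plate's solvent-only control wells at 99.7% confidence in both duplicates, whether higher or lower; inconclusive = differs from solvent controls in only one of two duplicates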
# * marks the source's active call; other numbers are inactive results; u = inconclusive; x = no result given. Rows were chosen to be rich in hits. Some 6.9% of all compounds tested hit in one or more screens of this group. Cut-off read from the data, not from the text of the source, unless noted: active = inhibition above about 20% (passing the limit was not always enough); inactive = the rest.
SMILES,M1 ag,FXIa inh mix,FXIIa mix inh,JNK3 blocker,M1 antagonist,Her2 expr inh,M1 ag confirm,M4 agonist ctr
O=c1c2ccccc2nc2sc3ccccc3n12,-0.0459,x,x,8.4,-0.0658,88.5,x,x
CCC(=NC(C)c1ccccc1)c1c(O)n(C)c(=O)n(C)c1=O (stereo not given),3.84*,6.9,-7.1,9.1,-0.514,94.1,-6.66,-28.4
COc1ccc(NC(=O)c2ccco2)cc1NC(=O)c1ccc(C)cc1,0.228,6.7,12.1,3.9,-0.289,63.2,x,x
CCOC(=O)Cc1nnc2c(Nc3ccccc3F)nc3nonc3n12,4.33*,-0.5,4.7,2.0,-0.637,34.7,u,-54.4
O=C(C1CCCN1C(=O)c1cccs1)N1CCc2ccccc21 (stereo not given),-0.33,0.3,3.6,1.1,0.000698,104.7,x,x
CCCCn1c(NC(C)=O)c(C#N)c2nc3ccccc3nc21,5.52*,10.3,-5.1,6.3,0.496,74.3,36.8,-6.77
O=C(NCc1ccco1)c1cnn2c(C(F)(F)F)cc(-c3ccccc3)nc12,-0.145,5.3,8.5,0.5,0.012,87.0,x,x
CCOC(=O)c1ccccc1NS(=O)(=O)c1ccccc1F,1.54,5.4,-10.9,3.8,0.672,84.7,x,x
CCS(=O)(=O)NCC(c1cccnc1)N1CCN(c2ccc(F)cc2)CC1 (stereo not given),5.1*,-0.7,6.8,-1.7,-0.552,92.3,-10.8,-27.9
COc1cccc(N=Cc2ccc(O)cc2O)c1,2.25*,3.3,6.5,2.5,-0.00157,88.7,x,x
Cc1occc1C(=O)NCc1ccccn1,2.22*,3.5,-1.7,13.2,0.192,86.9,-2.78,-35.7
C=CCn1c(NC(=O)c2ccccc2)c(C#N)c2nc3ccccc3nc21,20.5*,-1.2,10.2,-0.3,-0.7,68.0,x,x
O=C(NC1CCCCC1)c1ccc(Cn2cc(Br)cn2)o1,0.6,-0.1,-17.8,1.5,0.735,91.7,x,x
CCOC(=O)CSc1nnc([C@H](Cc2ccccc2)NC(=O)OC(C)(C)C)o1,0.624,6.6,2.8,0.3,0.263,78.7,x,x
CCC1(C)Cc2ccccc2-c2nc(NCCO)n(-c3ccccc3)c(=O)c21 (stereo not given),0.611,x,x,-3.0,0.382,80.7,x,x
COc1ccc(C2(CNC(C)=O)CCOCC2)cc1OC,0.944,6.0,1.7,-2.8,-0.018,89.0,x,x
O=C1CN(C(=O)c2ccc(Br)o2)C(c2ccc(F)cc2)c2cc(Cl)ccc2N1 (stereo not given),2.82*,1.5,-12.7,2.9,-0.845,87.0,-14.6,u
N#Cc1c(-c2cccs2)cc(-c2ccccn2)nc1N,x,-17.2,1.7,7.4,x,71.1,x,x
Cc1ccc(-n2c(=O)cc(NCc3cccnc3)[nH]c2=O)cc1,-0.155,0.8,6.6,x,0.77,66.4,x,x
O=C(NCC(c1cccnc1)N1CCN(c2ccc(F)cc2)CC1)c1cccc(Cl)c1 (stereo not given),5.84*,6.4,62.0*,1.3,-1.25,96.0,u,-50.9
CCn1c(SCC(=O)Nc2nc3ccc(C)cc3s2)nc2c(c1=O)SC(C)C2 (stereo not given),0.0225,14.9,3.7,3.4,0.0284,68.8,x,x
COc1ccccc1N1CCN(C(=O)CCNS(=O)(=O)c2ccc(Br)s2)CC1,2.56*,-1.5,5.9,-0.7,0.661,83.1,u,-76.7
COc1ccc(C2C=C(c3ccc(Br)s3)Nc3ncnn32)cc1OC (stereo not given),120*,9.8,40.3,-3.0,-0.00592,58.4,x,x
CCOc1ccc(/C(O)=C2/C(=O)C(=O)N(CCCn3ccnc3)C2c2cccs2)cc1Cl (stereo not given),-0.0512,6.1,1.1,9.4,1.68,x,x,x
CCc1c(C)nc2ncnn2c1N1CCCC(C(=O)NCc2ccco2)C1 (stereo not given),2.79*,0.3,4.1,x,-4.46*,90.8,u,-42.3
SMILES,M1 ag,FXIa inh mix,FXIIa mix inh,JNK3 blocker,M1 antagonist,Her2 expr inh,M1 ag confirm,M4 agonist ctr
CCn1c(SCC(=O)Nc2nc3ccccc3s2)nc2c(c1=O)SC(C)C2 (stereo not given),2.3*,3.2,6.4,8.1,-1.13,79.5,u,-69.9
Cc1c2c(n3c(nc4ccccc43)c1C#N)N(Cc1ccccn1)CC2,-0.0305,x,x,-0.7,-0.2,106.6,x,x
O=C(COC(=O)C12CC3CC(CC(C3)C1)C2)N1CCN(S(=O)(=O)c2ccccc2)CC1,0.0472,37.1*,2.1,-5.0,0.813,96.8,x,x
COc1cc(NC(=O)c2ccco2)c(OC)cc1NC(=O)CSc1nnc(-c2cccs2)n1C,6.19*,4.2,0.1,1.9,-0.799,59.7,-32.5*,u
CCOP(=O)(c1ccc(N(C)C)cc1)C(O)c1c(Cl)cccc1Cl (stereo not given),8.03*,0.5,5.2,-3.3,0.594,-16.0*,u,-53
CCn1c(=O)c(C(=O)Nc2cnccn2)c(O)c2ccccc21,0.348,3.1,-1.9,5.1,0.532,101.8,x,x
COc1ccc(OC)c(NC(=O)c2cc3n(n2)C(C(F)(F)F)CC(c2ccc4c(c2)OCO4)N3)c1 (stereo not given),-0.41,2.6,9.8,-2.9,-2.48,87.6,x,x
O=C(CCC1CCCC1)N1CCN(C(=O)c2cccnc2)CC1,-0.362,8.3,10.3,-3.5,0.0642,241.1,x,x
CCC1SC2=NC(C)=C(C(=O)OCCOC)C(c3ccc(C(=O)OC)cc3)N2C1=O (stereo not given),-0.213,x,x,6.6,-0.131,81.5,x,x
CNC(=O)C1CC(=O)N(c2ccc(C)cc2)C1 (stereo not given),0.193,2.8,9.6,3.6,0.541,55.4,x,x
O=C(CNC(=O)c1ccc(Br)o1)Nc1cccc(-c2cnc3ccccc3n2)c1,0.828,-1.8,2.4,19.7*,0.749,102.5,x,x
COc1cccc(C2C=C(c3cccs3)Nc3ncnn32)c1OC (stereo not given),8.09*,15.3,1.3,-5.3,-0.14,76.0,41.8,38.9
COc1ccc(CNC(=O)CSc2ncnc3nc[nH]c23)cc1,31.2*,6.1,8.1,-3.3,-0.831,117.9,u,-63.1
CCc1nc2ccccc2n1CC(=O)N1CCN(S(=O)(=O)c2cccc(C(F)(F)F)c2)CC1,4.63*,6.1,5.7,-4.1,0.438,73.1,-2.88,-7.96
O=C(O)c1ccc2c(c1)N(Cc1ccccc1)C(=O)c1ccccc1S2=O (stereo not given),-0.196,-6.4,-4.0,1.7,0.443,114.8,x,x
Cc1ccc2oc(C(=O)Nc3c(C)n(C)n(-c4ccccc4)c3=O)c(C)c2c1,0.18,-5.5,-44.4,3.9,-0.0486,127.3,x,x
CCOC(=O)c1ccc(S(=O)(=O)Nc2ccccc2-c2nnn(CC)n2)cc1,3.83*,-1.7,-0.1,2.6,-3.02*,69.9,u,u

# Source: PubChem
